Activity calls are given as the source filed them. Rule for the calls: active = hit-call score of the fitted dose curve at least 0.9, where 1 is the maximum; inconclusive = response in the unintended direction; inactive = score below 0.9.

The target in this experiment is rat CYP3A2, Cyp3a2 (gene 266682) (UniProt P05183). Kind of experiment: NVS_ADME_rCYP3A2: NovaScreen (NVS) CYP450-related Enzyme Activity (ADME) Assay for rat CYP3A2 (AID 2283128). The protocol: NVS_ADME_rCYP3A2 is a biochemical, single-readout assay that uses extracted gene-proteins in a cell-free assay. Measurements were taken 0.5 hour after chemical dosing in a 96-well plate.NVS_ADME_rCYP3A2 is one of one assay component(s) measured or calculated from the NVS_ADME_rCYP3A2 assay. It is designed to make measurements of enzyme activity, a form of enzyme reporter, as detected with fluorescence intensity signals by Fluorescence technology.Data from the assay component NVS_ADME_rCYP3A2 was analyzed into 1 assay endpoint. This assay endpoint, NVS_ADME_rCYP3A2, was analyzed in the positive analysis fitting direction relative to Acetonitrile as the negative control and baseline of activity. Using a type of enzyme reporter, loss-of-signal activity can be used to understand changes in the enzymatic activity as they relate to the gene Cyp3a2. Furthermore, this assay endpoint can be referred to as a primary readout, because this assay has produced multiple assay endpoints where this one serves a enzymatic activity function. To generalize the intended target to other relatable targets, this assay endpoint is annotated to the cyp intended target family, where the subfamily is xenobiotic metabolism.
Chain of rat CYP3A2, Cyp3a2 (gene 266682) (P05183 whole entry, looked up): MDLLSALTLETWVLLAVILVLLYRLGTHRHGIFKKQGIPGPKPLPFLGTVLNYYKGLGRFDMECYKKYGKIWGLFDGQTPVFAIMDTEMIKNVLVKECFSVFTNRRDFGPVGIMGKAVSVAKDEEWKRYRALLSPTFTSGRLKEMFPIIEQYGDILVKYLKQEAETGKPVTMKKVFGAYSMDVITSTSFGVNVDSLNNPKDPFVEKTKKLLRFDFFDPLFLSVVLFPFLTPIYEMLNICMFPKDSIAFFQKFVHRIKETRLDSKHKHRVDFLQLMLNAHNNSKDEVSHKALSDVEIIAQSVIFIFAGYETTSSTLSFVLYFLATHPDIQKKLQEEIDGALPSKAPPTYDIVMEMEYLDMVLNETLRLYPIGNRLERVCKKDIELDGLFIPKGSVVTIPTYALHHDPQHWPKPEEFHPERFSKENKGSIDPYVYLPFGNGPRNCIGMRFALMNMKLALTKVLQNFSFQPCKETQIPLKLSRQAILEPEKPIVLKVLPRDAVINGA
Binding assays used specific radioligands (tritiated, iodinated) with non-radioactive competitive displacement ligands in agonist or antagonist protocols (as indicated) and various reference compounds and inhibitors to titrate specific binding to receptors and transporters. Most enzyme assays (CYPs, kinases, phosphatases, proteases, HDACs) used recombinant protein and specific substrates (fluorescence mostly, some colorimetric and radioactive) and inhibitors, followed by a biochemical separation of substrate and product. All assays for the biochemical HTS were initially run in duplicate at a single concentration (10 uM for CYP450 assays and 25 uM for all others). Assay-chemical combinations meeting a pre-defined threshold (e.g., 30% inhibition and other criteria defined below) were then run in singleton concentration-response format with maximum concentration of 20 uM for CYPs and 50 uM for all others. Each assay was run with positive and negative controls, and concurrent controls on every plate. The follow-up (secondary) screen tested active chemical-pairs in concentration series, as well as a few additional assays not tested in the primary screen, some selected negative inactives, and several cases re-run in the concentration series for confirmatory purposes.
One may read the AC50 as the concentration at which the activity in the assay is half-maximal. With `CCOP(=S)(OCC)Oc1nc(Cl)n(C(C)C)n1`, the AC50 was 1140 nM (active).

For the compound `COP(=S)(OC)SCn1nnc2ccccc2c1=O`, the half-maximal activity concentration (AC50) was 393 nM (active).

Turning to `CCCCC(O)(Cn1cncn1)c1ccc(Cl)cc1Cl` (stereo unspecified), the concentration at half-maximal activity (AC50) was 1600 nM (active).

Turning to `CCN(CC)C(=O)C(C)Oc1cccc2ccccc12` (stereo unspecified), the half-maximal activity concentration (AC50) was 5340 nM (active).

Consider `Cc1ccc(N=CN(C)C=Nc2ccc(C)cc2C)c(C)c1`, for which the AC50 was 1230 nM (active).

On to `COC(=O)c1c(C(F)F)nc(C(F)(F)F)c(C2=NCCS2)c1CC(C)C`, for which the AC50 was 5420 nM (active).

As for `COC(=O)NC(=S)Nc1ccccc1NC(=S)NC(=O)OC`, the half-maximal activity concentration (AC50) was 7250 nM (active).

With `COc1ccc(-c2ccccc2)cc1NNC(=O)OC(C)C`, the concentration at half-maximal activity (AC50) was 832 nM (active).

With `CC(C)=CC1C(C(=O)OCc2coc(Cc3ccccc3)c2)C1(C)C` (stereo unspecified), the half-maximal activity concentration (AC50) was 7040 nM (active).

`CCCCC(C#N)(Cn1cncn1)c1ccc(Cl)cc1` (stereo unspecified): the half-maximal activity concentration (AC50) is 2960 nM (active).

Consider `CO/N=C(/C1=NOCCO1)c1ccccc1Oc1ncnc(Oc2ccccc2Cl)c1F`, for which the AC50 is 1180 nM (active).

`C=CCOC(=O)C(C)(C)OC(=O)c1cc(-n2c(=O)cc(C(F)(F)F)n(C)c2=O)ccc1Cl`: the half-maximal activity concentration (AC50) is 407 nM (active).

Regarding `COP(=S)(OC)Oc1ccc([N+](=O)[O-])c(C)c1`, the half-maximal activity concentration (AC50) was 4290 nM (active).

Take `CCOc1cc(C(C)(C)C)ccc1C1COC(c2c(F)cccc2F)=N1` (stereo unspecified): the AC50 is 2180 nM (active).

Take `CCNP(=S)(OC)O/C(C)=C/C(=O)OC(C)C` (stereo unspecified): the AC50 was 528 nM (active).

For `CC1(C)CCC(=Cc2ccc(Cl)cc2)C1(O)Cn1cncn1` (stereo unspecified), the AC50 was 225 nM (active).
